Experimental data taken from PubChem BioAssay (NCI).
This is part of a sample that, as a whole, favours compounds with a hit. Of some 83,000 tested, about 20% had one in any assay.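 How to read the values: 0–100, growth inhibition (40 = 60% inhibited); 0, no net growth; -100 to 0, cell death (-40 = 40% of starting cells died; -100 = all dead).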 Calls of active or inactive are those of the source. How the source made its calls: active means growth percent below 10; inactive means the rest.

Experiments:
Assay in all cases: NCI-60 one-dose screen, 48 h (100 = growth as untreated, 0 = no growth, -100 = all killed)
Details in all cases: 10 µM unless noted
NCI-H23 lung = test system: NCI-H23 lung
NCI-H226 lung = test system: NCI-H226 lung
NCI-H322M lung = test system: NCI-H322M lung
HOP-62 NSCLC = test system: HOP-62 NSCLC
NCI-H460 lung = test system: NCI-H460 lung
HOP-92 NSCLC = test system: HOP-92 NSCLC
NCI-H522 lung = test system: NCI-H522 lung
A549/ATCC NSCLC = test system: A549/ATCC NSCLC
786-0 renal = test system: 786-0 renal
COLO 205 colon = test system: COLO 205 colon
DU-145 prostate = test system: DU-145 prostate
K-562 leukemia = test system: K-562 leukemia
MALME-3M melanoma = test system: MALME-3M melanoma
MDA-MB-231 breast = test system: MDA-MB-231 breast
RXF 393 renal = test system: RXF 393 renal
SF-268 CNS = test system: SF-268 CNS
SF-295 CNS = test system: SF-295 CNS
SF-539 CNS = test system: SF-539 CNS
UACC-257 melanoma = test system: UACC-257 melanoma
M14 melanoma = test system: M14 melanoma

Measured: growth

O=C1/C(=C/c2cccc(F)c2)CN(C(=O)C(Cl)Cl)C/C1=C\c1cccc(F)c1
active: NCI-H23 lung -75.3% | NCI-H226 lung 0.29% | NCI-H322M lung -44.1% | HOP-62 NSCLC -25.8% | NCI-H460 lung -63% | HOP-92 NSCLC -58% | NCI-H522 lung -80.3% | A549/ATCC NSCLC -28.7% | 786-0 renal -77% | COLO 205 colon -60% | DU-145 prostate -81.5% | K-562 leukemia -9.05% | MALME-3M melanoma -36.2% | MDA-MB-231 breast -63.7% | RXF 393 renal -89.6% | SF-268 CNS -29.6% | SF-295 CNS -71.2% | SF-539 CNS -98.6% | UACC-257 melanoma -42.4% | M14 melanoma -69.7%

COc1cc(-c2nc3sccn3c2-c2ccnc(NCCNS(=O)(=O)c3ccccc3)n2)ccc1F
inactive: NCI-H23 lung 67.6% | NCI-H226 lung 41.2% | NCI-H322M lung 67.7% | HOP-62 NSCLC 73.2% | NCI-H460 lung 60.4% | HOP-92 NSCLC 47.8% | NCI-H522 lung 36.2% | A549/ATCC NSCLC 45.5% | 786-0 renal 61.4% | COLO 205 colon 40.4% | DU-145 prostate 61.4% | K-562 leukemia 28.3% | MALME-3M melanoma 49.2% | MDA-MB-231 breast 48.8% | RXF 393 renal 21.5% | SF-268 CNS 48.6% | SF-295 CNS 66.4% | SF-539 CNS 83.8% | UACC-257 melanoma 62.4% | M14 melanoma 38.6%

CCCCCCC12CCC(=O)N1CCc1cncn12 (stereo not given)
inactive: NCI-H23 lung 108% | NCI-H226 lung 99.8% | NCI-H322M lung 109% | HOP-62 NSCLC 100% | NCI-H460 lung 105% | HOP-92 NSCLC 113% | NCI-H522 lung 90% | A549/ATCC NSCLC 95.3% | 786-0 renal 112% | COLO 205 colon 106% | DU-145 prostate 109% | K-562 leukemia 100% | MALME-3M melanoma 120% | MDA-MB-231 breast 110% | RXF 393 renal 92.4% | SF-268 CNS 120% | SF-295 CNS 105% | SF-539 CNS 106% | UACC-257 melanoma 101% | M14 melanoma 113%

COc1cc2c(cc1OC)C(C)N(S(N)(=O)=O)CC2 (stereo not given)
inactive: NCI-H23 lung 87.1% | NCI-H226 lung 78.8% | NCI-H322M lung 105% | HOP-62 NSCLC 80.2% | NCI-H460 lung 111% | HOP-92 NSCLC 98.6% | NCI-H522 lung 98.4% | A549/ATCC NSCLC 101% | 786-0 renal 89.3% | COLO 205 colon 111% | DU-145 prostate 105% | K-562 leukemia 103% | MALME-3M melanoma 105% | MDA-MB-231 breast 101% | RXF 393 renal 113% | SF-268 CNS 96.2% | SF-295 CNS 104% | SF-539 CNS 97.7% | UACC-257 melanoma 100% | M14 melanoma 91.8%

C=CCSc1nnc(NC(=O)CCl)s1
inactive: NCI-H23 lung 93.6% | NCI-H226 lung 88.8% | NCI-H322M lung 101% | HOP-62 NSCLC 109% | NCI-H460 lung 99.9% | HOP-92 NSCLC 112% | NCI-H522 lung 85.3% | A549/ATCC NSCLC 95.2% | 786-0 renal 101% | COLO 205 colon 122% | DU-145 prostate 87.4% | K-562 leukemia 87.7% | MALME-3M melanoma 73.8% | MDA-MB-231 breast 89.6% | RXF 393 renal 97.5% | SF-268 CNS 91.9% | SF-295 CNS 101% | SF-539 CNS 101% | UACC-257 melanoma 79.1% | M14 melanoma 83.2%

CCC(C)(C)C(=O)O[C@H]1C[C@@H](C)C=C2C=C[C@H](C)[C@H](CC[C@@H]3CC(SCCN)CC(=O)O3)[C@H]21 (stereo not given in full)
inactive: NCI-H23 lung 98.2% | NCI-H226 lung 98.3% | NCI-H322M lung 97.4% | HOP-62 NSCLC 98.9% | NCI-H460 lung 107% | HOP-92 NSCLC 34.6% | NCI-H522 lung 65.4% | A549/ATCC NSCLC 75.7% | 786-0 renal 102% | COLO 205 colon 82.8% | DU-145 prostate 98.7% | K-562 leukemia 51.2% | MALME-3M melanoma 86.2% | MDA-MB-231 breast 88.7% | RXF 393 renal 86.8% | SF-268 CNS 96.3% | SF-295 CNS 106% | SF-539 CNS 76.2% | UACC-257 melanoma 78% | M14 melanoma 60.1%

COC(=O)c1c(C)c2n(c1C)C(=O)C(c1ccccc1)=C2
inactive: NCI-H23 lung 68.9% | NCI-H226 lung 61.8% | NCI-H322M lung 94.5% | HOP-62 NSCLC 72.7% | NCI-H460 lung 89.5% | HOP-92 NSCLC 65.8% | NCI-H522 lung 61.9% | A549/ATCC NSCLC 39.6% | 786-0 renal 94.3% | COLO 205 colon 79.3% | DU-145 prostate 97.9% | K-562 leukemia 74.8% | MALME-3M melanoma 82.1% | MDA-MB-231 breast 60.5% | RXF 393 renal 82.3% | SF-268 CNS 103% | SF-295 CNS 79.9% | SF-539 CNS 87.6% | UACC-257 melanoma 18.1% | M14 melanoma 86.3%

COc1cc2c(c(OC)c1OC)CCC(c1cccc(C(=O)Nc3ccc(C#N)cc3)c1)O2 (stereo not given)
inactive: NCI-H23 lung 40.6% | NCI-H226 lung 33% | NCI-H322M lung 77.4% | HOP-62 NSCLC 72.1% | NCI-H460 lung 56.5% | HOP-92 NSCLC 52.3% | NCI-H522 lung 38.4% | A549/ATCC NSCLC 50.9% | 786-0 renal 80.6% | COLO 205 colon 84.8% | DU-145 prostate 66.5% | K-562 leukemia 20.4% | MALME-3M melanoma 58.2% | MDA-MB-231 breast 49.4% | RXF 393 renal 78.8% | SF-268 CNS 80.1% | SF-295 CNS 42.5% | SF-539 CNS 68.8% | UACC-257 melanoma 44.5% | M14 melanoma 37.7%
